# The list is not random: actives were taken first. Their share in the collection is about 2.4%.
# Pol kappa inh-1 – DNA polymerase kappa (human) inhibition | hit rate 0.53% among 400,000 | Potency, µM (series often up to 107 µM), inactives show top-dose activity, negative = inhibition, hits mostly inhibitors | Q9UBT6 | purified Pol kappa, fluorescent DNA synthesis assay, 10 min; also: % is scaled to controls: 0 for no effect and ±100 for the full control effect
#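 Kinetic fluorescence screen: compound preincubated 15 min RT with 10 nM enzyme; 50 nM substrate (final) initiates; reads at 0/10 min.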
# Pol beta inh – DNA polymerase beta (human) inhibition. Pol beta primer extension/strand displacement, fluorescence kinetic. Potency, µM (doses to about 114 µM), for the others: top-dose activity change, negative = inhibition, most hits filed as inhibitors. hit rate 1.3% among 340,000. AID 485314; also: % is scaled to controls: 0 for no effect and ±100 for the full control effect
#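 Pol beta (10 nM) was preincubated with compound for 15 min at room temperature. The reaction was then started with 50 nM substrate and read immediately and after a further 10 min at room temperature.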
# Pol iota inh – blocks human DNA polymerase iota activity; Q9UNA4; Pol iota fluorescent replication assay, 10 min; Potency, µM (top dose mostly 115 µM), for inactives: top-dose activity, negative = inhibition, actives largely listed as inhibitors; hit rate 1% among 390,000
#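 Fluorescent replication assay read twice, at 0 min and 10 min after adding 50 nM (final) substrate. Enzyme (10 nM) and compounds were first incubated 15 min at room temperature; enzyme-free buffer wells were negative controls.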
# WRN helicase inh – inhibitors of human WRN helicase; Q14191; WRN helicase unwinding, fluorescent forked duplex, kinetic; Potency, µM (top dose mostly 114 µM), inactives show at the top dose activity change, negative = inhibition, actives largely listed as inhibitors; hit rate 0.46% among 360,000; also: % is scaled to controls: 0 for no effect and ±100 for the full control effect; nearly all actives have a fitted effect of over 55% in size
#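 Primary qHTS, 1536-well format. 20 nM WRN + compound, 15 min RT; start with 100 nM forked fluorophore/quencher duplex, 2 mM ATP (final); kinetic read ex 525/em 598 nm.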
# FEN1 inh – inhibitors of human flap endonuclease 1; P39748; Recombinant FEN1 flap cleavage, fluorescence, 15 min; Potency, µM (doses to about 114 µM), for the others: at the top dose activity change, negative = inhibition, actives largely listed as inhibitors; hit rate 0.35% among 390,000; also: % is scaled to controls: 0 for no effect and ±100 for the full control effect; nearly all actives have a fitted effect of over 65% in size
# Target sequence (P39748 whole entry, looked up): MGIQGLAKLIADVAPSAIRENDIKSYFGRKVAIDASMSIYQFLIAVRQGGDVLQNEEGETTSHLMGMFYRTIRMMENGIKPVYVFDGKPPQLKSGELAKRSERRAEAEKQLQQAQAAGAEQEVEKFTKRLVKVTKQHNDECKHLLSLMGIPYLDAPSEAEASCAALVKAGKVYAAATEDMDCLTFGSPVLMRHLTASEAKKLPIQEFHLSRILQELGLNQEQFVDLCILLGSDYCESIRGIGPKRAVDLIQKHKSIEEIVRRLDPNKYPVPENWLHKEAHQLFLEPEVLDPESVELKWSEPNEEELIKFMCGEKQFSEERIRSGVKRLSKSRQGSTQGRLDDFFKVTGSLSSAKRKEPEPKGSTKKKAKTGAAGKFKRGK
#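 Compounds are tested as a concentration series against 10 nM FEN1; after a 15 min room-temperature preincubation, 50 nM substrate starts cleavage, with plate reads at 0 and 15 min. Normalized responses are fitted by a Hill equation.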
# Pol eta inh-1 – DNA polymerase eta (human) inhibition | recombinant Pol eta, fluorescent DNA replication assay | Potency, µM (titrated, usually from 114 µM), for the others: at the top dose activity change, negative = inhibition, hits mostly inhibitors | AID 588591 | hit rate 1.2% among 390,000; also: % is scaled to controls: 0 for no effect and ±100 for the full control effect
#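 Fluorescent replication assay: 50 nM final substrate added after a 15 min room-temperature compound preincubation with 10 nM enzyme. Signal taken at 0 min and again at 10 min.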
# Pol kappa inh-2 – Pol kappa (human) inhibition, cherry-pick confirmation | purified Pol-kappa, fluorescent strand-displacement substrate | hit rate 76% among 920 | AID 720501 | Potency, µM, actives largely listed as inhibitors | shares compounds with Pol eta inh-1
# Pol eta inh-2 – Pol eta (human) inhibition, cherry-pick confirmation | Potency, µM, most hits filed as inhibitors | hit rate 64% among 2,600 | shares compounds with Pol eta inh-1 | Pol eta primer extension, TAMRA/BHQ fluorescence, 10 min
# Starred values were filed as active, the others as inactive; ? = inconclusive; nt = no result shown; [ ] = remark or other dose. Calls follow the shape of the dose curve; as a rule, active = well fitted curve in the direction sought with a large enough effect; inconclusive = small, poorly fitted or top-dose-only effect, or another doubt; inactive = no such curve, though single readings can be large; an effect the other way counts as inactive or inconclusive. Potency is read from the fitted curve at half-maximal effect.
SMILES,Pol kappa inh-1,Pol beta inh,Pol iota inh,WRN helicase inh,FEN1 inh,Pol eta inh-1,Pol eta inh-2,others
O=C1CCn2c1c(O)c1ccccc1c2=O,-23%,nt,?,-1%,-4%,8%,nt,
Cc1ccc(-c2cc(C(=O)Nc3cccnc3)c3ccccc3n2)o1,-15%[60.1 µM],?,?,?,-22%,45µM*,?,
Cc1ccoc1C(=O)NCc1occc1C(=O)O,?,-27%,?,-30%[57.1 µM],1%,6.3µM*,30*,
O=C(CCCN1C(=O)/C(=C\c2cccs2)SC1=S)Nc1ccccc1O,nt,nt,nt,-2%,nt,-2%,nt,
O=C(COC(=O)c1cnccn1)Nc1ncc(Cl)cc1Cl,-16%,nt,?,?,2%,22µM*,?,
O=C(Oc1ccccc1F)c1ccc2c(=O)n3c(nc2c1)CCC3,-28%,nt,?,-17%,-19%,?,67*,
CC(C)CC1=NN2C(=N)/C(=C\c3coc4ccccc4c3=O)C(=O)N=C2S1,?,20µM*,?,?,32µM*,20µM*,76*,
COc1ccc(C2=NN(C(=O)CCCC(=O)O)C(c3cn(-c4ccccc4)nc3-c3ccccc3)C2)cc1 (configuration not stated),?,?,20µM*,0.3µM*,-8%,-20%,?,Pol kappa inh-2=0.38*
Cc1cc2oc(C(=O)Nc3sc4c(c3C(=O)NCc3ccco3)CCC4)cc(=O)c2cc1C,?,?,?,nt,-17%,50µM*,?,Pol kappa inh-2=?
O=C(O)c1[nH]c2ccc(Cl)cc2c1CC(=O)N1CCN(C(=O)c2ccco2)CC1,50µM*,13µM*,?,?,-16%,7.1µM*,30*,
Cc1nc(Nc2ccc(C(=O)O)cc2)nc(Nc2ccc(C(=O)O)cc2)c1[N+](=O)[O-],?,-1%,45µM*,-21%[11.6 µM],?,35µM*,38*,
CS(=O)(=O)C1=NSC2=NC(=O)/C(=C\c3cccn3-c3ccccc3Cl)C(=N)N21,?,35µM*,?,-10%[11.6 µM],?,40µM*,?,
CCn1c(=O)cc(OCC(=O)NCc2ccc(C)o2)c2ccccc21,-16%,12%,-17%,-12%,-9%,-1%,nt,
O=C(OCc1ccco1)c1ccc(S(=O)(=O)N2CCCCC2)cc1,79µM*,?,?,?,-25%,10µM*,?,
CCOC(=O)c1cccc(NC(=O)Cc2ccc(NC(=O)N3CCCCc4ccccc43)cc2)c1,-22%,?,-18%,nt,12%,-20%,nt,
Cc1c(NC(=O)CSc2nnc(-c3ccccc3F)o2)c(=O)n(-c2ccccc2)n1C,nt,nt,nt,6%,nt,-3%,nt,
COC(=O)c1ccc(CN(Cc2ccc(OC)c(OC)c2)S(=O)(=O)c2cc(C(=O)Nc3cccc(C)c3)ccc2F)cc1,-6%[60.1 µM],-1%,11%,nt,2%,-5%,nt,
Cc1ccc2c(c1C)NC(=O)CC2c1ccc(Cl)cc1Cl (configuration not stated),-7%,13%,58%,nt,-16%,-20%,nt,
CC(=O)c1ccc(OC(=O)C2CSC3(C)CCC(=O)N23)cc1 (configuration not stated),-35%,nt,18µM*,-22%,41%,8.9µM*,?,
Cc1cc(CNC(=O)c2cccc3c2C(=O)c2ccc(-c4ccc(F)cc4OCc4ccccc4)cc2S3(=O)=O)c(C(F)(F)F)o1,79µM*,nt,40µM*,-12%[11.6 µM],?,20µM*,54*,
NC(CSC1(c2ccc(Cl)cc2)c2ccccc2-c2ccccc21)C(=O)O (configuration not stated),-9%,nt,?,-12%[11.6 µM],1%,?,?,
O=C(COc1ccccc1C(=O)Nc1ccccc1)Nc1cccc(Br)c1,-8%,nt,20%,nt,-23%,nt,nt,
COC(=O)c1c(NC(=O)c2nc(SC)ncc2Cl)sc2c1CCCC2,18%,1%,12%,nt,-1%,-10%,nt,
O=C(/C=C/c1ccco1)NC(=S)Nc1ccccc1N1CCOCC1,-14%,2%,-3%,-10%,?,-19%,nt,
Cc1ccc(S(=O)(=O)Nc2nc(CN3CCOCC3)nc3sc(C(=O)O)c(C)c23)cc1,nt,nt,nt,-5%[11.6 µM],nt,13µM*,30*,
SMILES,Pol kappa inh-1,Pol beta inh,Pol iota inh,WRN helicase inh,FEN1 inh,Pol eta inh-1,Pol eta inh-2,others
O=C(O)c1ccc(/C=N/NC(=O)c2cc3ccccc3cc2O)cc1,50µM*,nt,16µM*,?,?,22µM*,?,
CCOc1ccc(NC(=O)C2CCN(c3nnc(-n4c(C)ccc4C)s3)CC2)cc1,-6%,33%,-12%,nt,-13%,nt,nt,
Cc1ccc(Cn2cc(/C=C(/C#N)C(=O)Nc3cccc(Cl)c3)c3ccccc32)cc1,-4%,25%,2%,nt,-18%,-1%,nt,
O=C(/C=C/c1c(Cl)cccc1Cl)N1CCOCC1,-13%,28%,19%,1%,21%,-4%,nt,
CC(=O)c1ccc(S(=O)(=O)Nc2ccc(C(=O)NCC(c3ccco3)N3CCCC3)cc2)cc1 (configuration not stated),nt,nt,nt,-1%[11.6 µM],nt,20µM*,?,Pol kappa inh-2=?
CCSC1=NSC2=NC(=O)/C(=C\c3coc4ccccc4c3=O)C(=N)N12,-19%,28µM*,?,?,?,20µM*,nt,Pol kappa inh-2=?
O=c1cc(-c2ccccc2)oc2ccc(O)cc12,-3%,-20%,8%,3%,?,-12%,nt,
COc1ccc(OCC(=O)NCc2ccc3c(c2)CCN3C(=O)c2cccc(C)c2)cc1,-15%[60.1 µM],2%,-11%,nt,-14%,-20%,nt,
